Experimental findings from PubChem BioAssay (EPA / NIEHS) are described below.

What all share (settings): mRNA level, 48 h; actives raise or lower the signal
Read-out in assay [1]: ABC Transporter (ABCB11), ABCB11 (gene 8647)
Nature of the assay: LTEA_HepaRG_ABCB11: Life Technologies and Expression Analysis (LTEA) Assay for ABC Transporter (ABCB11) using HepaRG (AID 2283463). An outline of the steps:
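ABCB11 transcript levels are read by Fluidigm TaqMan qRT-PCR after 48 h chemical treatment of human HepaRG cells. Concentrations span 100 uM downward in half-log steps with 0.5% DMSO; gain or loss is fitted against DMSO controls.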

Read-out in assay [2]: ABC Transporter (ABCC2), ABCC2 (gene 1244)
The experiment in a line: LTEA_HepaRG_ABCC2: Life Technologies and Expression Analysis (LTEA) Assay for ABC Transporter (ABCC2) using HepaRG (AID 2283464). In short, it runs like this: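 qRT-PCR (TaqMan, Fluidigm array) read-out of ABCC2 mRNA, normalized to three housekeeping genes. Differentiated HepaRG cells were treated 48 h in serum-free induction medium with 8-point half-log series from 100 uM in 0.5% DMSO; curves fitted bidirectionally relative to DMSO.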

Read-out in assay [3]: Broad substrate specificity ATP-binding cassette transporter ABCG2 (Homo sapiens) (UniProt Q9UNQ0)
Nature of the assay: LTEA_HepaRG_ABCG2: Life Technologies and Expression Analysis (LTEA) Assay for ABC Transporter (ABCG2) using HepaRG (AID 2283465). In short, it runs like this: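 Read-out is ABCG2 mRNA induction or loss quantified by qRT-PCR after 48 h chemical treatment of human HepaRG cells, normalized to three housekeeping genes. Concentrations reached 100 uM top in half-log steps; fitting was bidirectional against 0.5% DMSO.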

Read-out in assay [4]: ATP-citrate lyase (ACLY), ACLY (gene 47)
The experiment in a line: LTEA_HepaRG_ACLY: Life Technologies and Expression Analysis (LTEA) Assay for ATP-citrate lyase (ACLY) using HepaRG (AID 2283466). In short, it runs like this:
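HepaRG, 48 h exposure, 8-pt half-log dilutions (top 100 uM), 0.5% DMSO. Readout: ACLY mRNA, TaqMan qRT-PCR, housekeeping-normalized (ACTB/GAPDH/POLR2A). Bidirectional curve fit vs DMSO.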

Read-out in assay [5]: Peroxisomal acyl-coenzyme A oxidase 1 (ACOX1) gene, ACOX1 (gene 51)
Nature of the assay: LTEA_HepaRG_ACOX1: Life Technologies and Expression Analysis (LTEA) Assay for Peroxisomal acyl-coenzyme A oxidase 1 (ACOX1) gene using HepaRG (AID 2283467). An outline of the steps:
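Measured by qRT-PCR against three housekeeping genes: ACOX1 transcript change in human HepaRG cells after 48 h dosing. Concentrations ran up to 100 uM in half-log steps. Curves were fitted bidirectionally relative to 0.5% DMSO.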

Read-out in assay [6]: Alkaline Phosphatase, Placental (ALPP) gene, ALPP (gene 250)
Nature of the assay: LTEA_HepaRG_ALPP: Life Technologies and Expression Analysis (LTEA) Assay for Alkaline Phosphatase, Placental (ALPP) gene using HepaRG (AID 2283468).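 For AC50: differentiated human HepaRG liver cells in serum-free induction medium.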 An outline of the steps:
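qRT-PCR readout of ALPP mRNA (Fluidigm TaqMan), normalized to ACTB/GAPDH/POLR2A, after 48 h chemical exposure of HepaRG cells; 8-point half-log series, top 100 uM, 0.5% DMSO vehicle. Bidirectional curve fit versus DMSO baseline.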

Read-out in assay [7]: Bcl-2 (BAD) gene, BAD (gene 572)
The experiment in a line: LTEA_HepaRG_BAD: Life Technologies and Expression Analysis (LTEA) Assay for Bcl-2 (BAD) gene using HepaRG (AID 2283469). In short, it runs like this: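 BAD transcript change, measured by qRT-PCR against three housekeeping genes and fitted in both directions relative to 0.5% DMSO, after 48 h chemical treatment of human HepaRG liver cells at concentrations up to 100 uM.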

Read-out in assay [8]: Bcl-2 (BAX) gene, BAX (gene 581)
The experiment in a line: LTEA_HepaRG_BAX: Life Technologies and Expression Analysis (LTEA) Assay for Bcl-2 (BAX) gene using HepaRG (AID 2283470). In short, it runs like this:
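Concentration-response endpoint fitted in both directions relative to 0.5% DMSO vehicle. Human HepaRG cultures receive test chemicals for 48 h at up to 100 uM; BAX mRNA is quantified by qRT-PCR against housekeeping genes.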

Read-out in assay [9]: adenosine kinase (ADK) gene, ADK (gene 132)
The experiment in a line: LTEA_HepaRG_ADK: Life Technologies and Expression Analysis (LTEA) Assay for adenosine kinase (ADK) gene using HepaRG (AID 2283471). An outline of the steps: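 HepaRG (human liver), 48 h chemical exposure, 8-pt half-log series, top 100 uM, 0.5% DMSO vehicle. Readout: ADK mRNA by qRT-PCR vs housekeeping genes; bidirectional curve fit relative to DMSO baseline.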

Read-out in assay [10]: Alpha-fetoprotein (AFP) gene, AFP (gene 174)
Nature of the assay: LTEA_HepaRG_AFP: Life Technologies and Expression Analysis (LTEA) Assay for Alpha-fetoprotein (AFP) gene using HepaRG (AID 2283472). An outline of the steps:
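After a 48 h plating period, cells are moved to serum-free induction medium and dosed in duplicate (100 uM maximum, half-log dilutions, 0.5% DMSO) for another 48 h. Total RNA goes to TaqMan qRT-PCR; AFP signal is housekeeping-normalized.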

Read-out in another assay: BCL2L11 (gene 10018)
The experiment in a line: LTEA_HepaRG_BCL2L11: Life Technologies and Expression Analysis (LTEA) Assay for Bcl-2 (BCL2L11) gene using HepaRG (AID 2283473). An outline of the steps: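 HepaRG, 48 h exposure, 8-pt half-log series from 100 uM in 0.5% DMSO, duplicates; qRT-PCR (Fluidigm TaqMan) for BCL2L11, housekeeping-normalized; bidirectional curve fit relative to DMSO baseline.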

Read-out in assay [11]: Apolipoprotein A-V (APOA5) gene, APOA5 (gene 116519)
The experiment in a line: LTEA_HepaRG_APOA5: Life Technologies and Expression Analysis (LTEA) Assay for Apolipoprotein A-V (APOA5) gene using HepaRG (AID 2283474). In short, it runs like this:
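HepaRG, 48 h chemical exposure in serum-free induction medium, 8-pt half-log series (top 100 uM), 0.5% DMSO vehicle, duplicates. Readout: APOA5 mRNA by qRT-PCR, housekeeping-normalized; bidirectional fit vs DMSO baseline.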

Read-out in assay [12]: Apoptosis regulator Bcl-2 (Homo sapiens) (UniProt P10415)
The experiment in a line: LTEA_HepaRG_BCL2: Life Technologies and Expression Analysis (LTEA) Assay for Bcl-2 gene using HepaRG (AID 2283475). An outline of the steps: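 Expression change of BCL2 mRNA in HepaRG after 48 h dosing, quantified by TaqMan qRT-PCR against three endogenous controls. Concentration-response used eight points up to 100 uM, vehicle 0.5% DMSO.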

Read-out in assay [13]: Bcl-2 (BID) gene, BID (gene 637)
The experiment in a line: LTEA_HepaRG_BID: Life Technologies and Expression Analysis (LTEA) Assay for Bcl-2 (BID) gene using HepaRG (AID 2283476). An outline of the steps:
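Gain or loss of BID expression is fitted relative to 0.5% DMSO vehicle. Human HepaRG liver cells received a 48 h chemical exposure over an eight-point concentration range.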

Read-out in a further assay: Caspase-3 (Homo sapiens) (UniProt P42574)
The experiment in a line: LTEA_HepaRG_CASP3: Life Technologies and Expression Analysis (LTEA) Assay for cysteine-aspartic acid protease (CASP3) using HepaRG (AID 2283477). In short, it runs like this:
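HepaRG, 48 h exposure, 8 conc. (top 100 uM, half-log steps, duplicate), 0.5% DMSO vehicle; qRT-PCR of CASP3 transcript, housekeeping-normalised (ACTB/GAPDH/POLR2A); bidirectional curve fit vs DMSO baseline.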

Read-out in assay [14]: Cytochrome P450 (CYP24A1), CYP24A1 (gene 1591)
The experiment in a line: LTEA_HepaRG_CYP24A1: Life Technologies and Expression Analysis (LTEA) Assay for Cytochrome P450 (CYP24A1) using HepaRG (AID 2283478). In short, it runs like this: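 qRT-PCR read-out: CYP24A1 transcript levels normalized to three housekeeping genes, bidirectional curve fits against 0.5% DMSO baseline. Human HepaRG cells treated 48 h with chemicals at eight concentrations from 100 uM in half-log steps.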

Read-out in assay [15]: Cytochrome P450 (CYP1A2), CYP1A2 (gene 1544)
Nature of the assay: LTEA_HepaRG_CYP1A2: Life Technologies and Expression Analysis (LTEA) Assay for Cytochrome P450 (CYP1A2) using HepaRG (AID 2283479). In short, it runs like this:
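HepaRG, 48 h exposure, top 100 uM, half-log 8-pt, 0.5% DMSO vehicle, duplicates. Readout: TaqMan qRT-PCR of CYP1A2 mRNA, housekeeping-normalized (ACTB/GAPDH/POLR2A). Gain/loss fit relative to DMSO baseline.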

Read-out in assay [16]: cysteine-aspartic acid protease (CASP8), CASP8 (gene 841)
Nature of the assay: LTEA_HepaRG_CASP8: Life Technologies and Expression Analysis (LTEA) Assay for cysteine-aspartic acid protease (CASP8) using HepaRG (AID 2283480). In short, it runs like this:
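HepaRG, 48 h exposure, duplicate wells; 8 conc, half-log from 100 uM, 0.5% DMSO. Serum-free induction medium. CASP8 mRNA by TaqMan qRT-PCR, norm. ACTB/GAPDH/POLR2A; gain/loss fitted vs DMSO.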

Read-out in assay [17]: Cytochrome P450 (CYP2B6), CYP2B6 (gene 1555)
The experiment in a line: LTEA_HepaRG_CYP2B6: Life Technologies and Expression Analysis (LTEA) Assay for Cytochrome P450 (CYP2B6) using HepaRG (AID 2283481). An outline of the steps:
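Read-out is CYP2B6 mRNA by TaqMan qRT-PCR, normalized to three housekeeping genes and fitted bidirectionally against 0.5% DMSO baseline. Human HepaRG cells received test chemicals for 48 h, top concentration 100 uM, half-log dilutions.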

Read-out in assay [18]: Cytochrome P450 2C19 (Homo sapiens) (UniProt P33261)
Nature of the assay: LTEA_HepaRG_CYP2C19: Life Technologies and Expression Analysis (LTEA) Assay for CYP2C19 using HepaRG (AID 2283482). In short, it runs like this:
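HepaRG, 48 h chemical exposure, 8-pt half-log series from 100 uM in 0.5% DMSO, duplicates. Readout: CYP2C19 mRNA by TaqMan qRT-PCR, housekeeping-normalized. Bidirectional fit vs DMSO baseline; phenobarbital 1mM as induction control.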

Activity calls are given as the source filed them. Rule for the calls: active = hit-call score of the fitted dose curve at least 0.9, where 1 is the maximum; inactive = score below 0.9.

Chain of Caspase-3 (Homo sapiens) (P42574 whole entry, looked up): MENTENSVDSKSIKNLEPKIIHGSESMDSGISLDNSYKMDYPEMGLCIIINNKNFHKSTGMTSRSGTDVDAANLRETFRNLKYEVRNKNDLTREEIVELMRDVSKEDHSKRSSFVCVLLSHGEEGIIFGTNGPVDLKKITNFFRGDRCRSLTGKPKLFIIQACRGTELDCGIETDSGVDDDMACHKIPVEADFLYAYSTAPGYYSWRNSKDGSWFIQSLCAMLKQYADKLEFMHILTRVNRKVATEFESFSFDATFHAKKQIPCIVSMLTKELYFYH
Chain of Cytochrome P450 2C19 (Homo sapiens) (P33261 whole entry, looked up): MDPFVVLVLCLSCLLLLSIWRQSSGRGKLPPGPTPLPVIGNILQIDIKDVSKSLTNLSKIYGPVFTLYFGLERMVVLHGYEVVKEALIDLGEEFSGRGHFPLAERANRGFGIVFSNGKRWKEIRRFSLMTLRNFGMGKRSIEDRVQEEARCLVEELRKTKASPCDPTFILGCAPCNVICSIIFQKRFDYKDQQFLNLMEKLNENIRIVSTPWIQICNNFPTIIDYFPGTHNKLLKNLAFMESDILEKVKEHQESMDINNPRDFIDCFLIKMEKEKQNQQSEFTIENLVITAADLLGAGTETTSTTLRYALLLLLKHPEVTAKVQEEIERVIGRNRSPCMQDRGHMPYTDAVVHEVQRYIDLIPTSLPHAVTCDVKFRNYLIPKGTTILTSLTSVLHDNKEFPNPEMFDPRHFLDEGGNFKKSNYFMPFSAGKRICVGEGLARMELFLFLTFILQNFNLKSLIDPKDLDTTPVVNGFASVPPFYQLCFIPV
Chain of Broad substrate specificity ATP-binding cassette transporter ABCG2 (Homo sapiens) (Q9UNQ0 whole entry, looked up): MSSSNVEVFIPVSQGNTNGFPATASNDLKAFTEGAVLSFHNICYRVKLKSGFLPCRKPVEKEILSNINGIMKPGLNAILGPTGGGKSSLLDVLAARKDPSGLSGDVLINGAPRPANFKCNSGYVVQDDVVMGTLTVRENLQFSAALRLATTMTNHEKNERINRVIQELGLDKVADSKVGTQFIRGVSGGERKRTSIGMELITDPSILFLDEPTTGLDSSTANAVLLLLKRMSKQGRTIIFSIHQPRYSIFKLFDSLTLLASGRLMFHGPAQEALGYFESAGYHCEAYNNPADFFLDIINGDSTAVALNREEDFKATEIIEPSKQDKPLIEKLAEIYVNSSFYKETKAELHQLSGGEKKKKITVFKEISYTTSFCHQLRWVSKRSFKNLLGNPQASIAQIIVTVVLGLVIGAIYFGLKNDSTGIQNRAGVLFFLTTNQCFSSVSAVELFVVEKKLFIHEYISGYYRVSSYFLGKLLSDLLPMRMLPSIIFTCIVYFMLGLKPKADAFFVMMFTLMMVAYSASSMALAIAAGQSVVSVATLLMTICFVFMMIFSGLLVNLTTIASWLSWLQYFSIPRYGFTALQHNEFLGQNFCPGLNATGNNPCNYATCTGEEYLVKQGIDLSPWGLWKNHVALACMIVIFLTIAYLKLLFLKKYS
Chain of Apoptosis regulator Bcl-2 (Homo sapiens) (P10415 whole entry, looked up): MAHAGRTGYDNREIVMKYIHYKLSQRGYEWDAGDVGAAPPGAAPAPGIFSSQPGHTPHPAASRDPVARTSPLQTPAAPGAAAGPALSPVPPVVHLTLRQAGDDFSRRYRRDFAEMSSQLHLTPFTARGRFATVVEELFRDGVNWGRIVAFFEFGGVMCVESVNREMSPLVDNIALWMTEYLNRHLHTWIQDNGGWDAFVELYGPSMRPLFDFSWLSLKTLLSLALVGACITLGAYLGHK

With `O=C(O)c1cccc(N(Cc2cccnc2)c2ccc(OC(F)F)c(OC(F)F)c2)c1`, the concentration at half-maximal activity (AC50) was 90.6 µM (active) in assay [1], 83.3 µM (active) in assay [4], 79.9 µM (active) in assay [6] and 0.00316 µM (active) in assay [14]. The outcome in assay [2], in assay [3], in [5], in assay [7], in assay [8] and in assay [9] was inactive. For the same compound, the compound was classed as inactive (in assay [10]; in the assay with BCL2L11 (gene 10018); in [11]; in [12]; in [13]; with Caspase-3 (Homo sapiens)). For the same compound, the compound was called inactive in [15], in [16], in assay [17] and in [18].

As to `CC(C)CCO`, the compound was called inactive in assay [1], in [2], in assay [3], in assay [4], in [5] and in assay [6]. For the same compound, the compound was called inactive (in [7]; in [8]; in [9]; in assay [10]; with BCL2L11 (gene 10018); in assay [11]). Also, the compound was called inactive (in assay [12]; in [13]; in the assay with Caspase-3 (Homo sapiens); in assay [14]; in [15]; in assay [16]). For the same compound, the compound was called inactive in [17] and in assay [18].

In the case of `CCOC(=O)COc1ccc2c(c1)CC(NCC(O)c1cccc(Cl)c1)CC2` (centres undefined), the result in [1], in assay [2], in assay [3], in assay [4], in [5] and in assay [7] was inactive. The compound was classed as inactive (in [8]; in [9]; in assay [10]; with BCL2L11 (gene 10018); in assay [11]; in [13]). The compound was called inactive (with Caspase-3 (Homo sapiens); in assay [14]; in assay [15]; in assay [18]). Further, the AC50 was 16 µM (active) in assay [6], 45.8 µM (active) in assay [12] and 0.947 µM (active) in assay [17].

As for `CCCCC(CC)COC(=O)CCCCCCCCC(=O)OCC(CC)CCCC` (centres undefined), the compound was called inactive in assay [1], in assay [3], in assay [4], in [5], in [6] and in assay [7]. Also, the compound was called inactive (in [8]; in [9]; in assay [10]; with BCL2L11 (gene 10018); in assay [11]; in assay [12]). Besides, the call (in assay [13]; in the assay with Caspase-3 (Homo sapiens); in assay [14]; in [15]; in assay [16]; in [17]) was inactive. For the same compound, the outcome in [18] was inactive.

In the case of `O=C1OC(=O)C2C3C=CC(C3)C12` (centres undefined), the compound was classed as inactive in assay [1], in assay [2], in [3], in assay [4], in assay [5] and in [6]. The compound was called inactive (in assay [7]; in [8]; in assay [9]; in the assay with BCL2L11 (gene 10018); in assay [11]; in assay [12]). Also, the call (in assay [13]; in the assay with Caspase-3 (Homo sapiens); in [14]; in assay [15]; in assay [17]; in [18]) was inactive.

With `O=C(O)CCN(C1(C(=O)NO)CCCC1)S(=O)(=O)c1ccc(Oc2ccc(F)cc2)cc1`, the result in [1], in assay [2], in assay [3], in assay [4], in assay [5] and in [6] was inactive. In addition, the compound was called inactive (in [7]; in [8]; in [9]; with BCL2L11 (gene 10018); in assay [11]; in [12]). Further, the compound was called inactive (in assay [13]; with Caspase-3 (Homo sapiens); in assay [14]; in assay [15]; in assay [17]; in assay [18]).

A word on the AC50: it is the concentration giving half of the maximal activity seen.
